Out of some 5,500 compounds screened, about 2,000 (36%) were called active. Inconclusive results (about 18%) are left out. No stated cut-off is given here; in the data, active means normalized growth mostly below about 0.91 (no sharp cut-off); inconclusive means no clear call, values can overlap the other calls; inactive means mostly above about 0.92. Some of the results follow.
Experiment: chemical genetic growth profiling, strain panel (AID 1159580);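 further: tested at 20 µM; growth read once vehicle control cultures reached saturation at 30 °C; 1 = growth at the plate median or of vehicle wells; lower values mean less growth of the strain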
Conditions: growth OD

Measured: normalized growth

CC1C(=O)OC2C1CCC1(C)C=CC(=O)C3(C)OC213 (stereo unspecified)
inactive: S. cerevisiae deletion strains, locus YAL013W, strain DEP1, hits give low values 0.968 | S. cerevisiae deletion strains, locus YBR021W, strain FUR4, hits give low values 1.01 | S. cerevisiae deletion strains, locus YBR229C, strain ROT2, hits give low values 1.01 | S. cerevisiae deletion strains, locus YCL029C, strain bik1, hits give low values 1.01 | S. cerevisiae deletion strains, locus YDL035C, strain GPR1, hits give low values 1.02 | S. cerevisiae deletion strains, locus YDL074C, strain BRE1, hits give low values 0.974 | S. cerevisiae deletion strains, locus YDL101C, strain DUN1, hits give low values 1 | S. cerevisiae deletion strains, locus YDL134C, strain PPH21, hits give low values 0.999 | S. cerevisiae deletion strains, locus YDL185W, strain tfp1, hits give low values 1.01 | S. cerevisiae deletion strains, locus YDL192W, strain arf1, hits give low values 0.999 | S. cerevisiae deletion strains, locus YDR101C, strain arx1, hits give low values 0.989 | S. cerevisiae deletion strains, locus YDR150W, strain NUM1, hits give low values 1 | S. cerevisiae deletion strains, locus YDR162C, strain NBP2, hits give low values 0.985 | S. cerevisiae deletion strains, locus YDR318W, strain mcm21, hits give low values 1.01 | S. cerevisiae deletion strains, locus YDR388W, hits give low values 1 | S. cerevisiae deletion strains, locus YDR502C, strain sam2, hits give low values 0.985 | S. cerevisiae deletion strains, locus YEL061C, strain CIN8, hits give low values 1.02 | S. cerevisiae deletion strains, locus YER110C, hits give low values 1.01 | S. cerevisiae deletion strains, locus YER155C, strain BEM2, hits give low values 1 | S. cerevisiae deletion strains, locus YER167W, strain BCK2, hits give low values 1.02 | S. cerevisiae deletion strains, locus YGL078C, strain dbp3, hits give low values 1 | S. cerevisiae deletion strains, locus YGL086W, strain mad1, hits give low values 1.01 | S. cerevisiae deletion strains, locus YGL248W, strain PDE1, hits give low values 1.01 | S. cerevisiae deletion strains, locus YGR078C, strain PAC10, hits give low values 0.989 | S. cerevisiae deletion strains, locus YGR135W, strain pre9, hits give low values 0.976 | S. cerevisiae deletion strains, locus YGR229C, strain SMI1, hits give low values 0.999 | S. cerevisiae deletion strains, locus YGR252W, strain gcn5, hits give low values 1.01 | S. cerevisiae deletion strains, locus YHR030C, strain SLT2, hits give low values 1.01 | S. cerevisiae deletion strains, locus YHR079C, strain IRE1 (second series), hits give low values 1.02 | S. cerevisiae deletion strains, locus YHR094C, strain hxt1, hits give low values 0.999 | S. cerevisiae deletion strains, locus YHR129C, strain ARP1, hits give low values 1.02 | S. cerevisiae deletion strains, locus YHR200W, strain rpn10, hits give low values 1 | S. cerevisiae deletion strains, locus YIL066C, strain RNR3, hits give low values 0.999 | S. cerevisiae deletion strains, locus YIL073C, strain SPO22, hits give low values 1.09 | S. cerevisiae deletion strains, locus YIL125W, strain kgd1, hits give low values 1.01 | S. cerevisiae deletion strains, locus YIR030C, strain dcg1, hits give low values 1 | S. cerevisiae deletion strains, locus YJL095W, strain BCK1, hits give low values 0.988 | S. cerevisiae deletion strains, locus YJL134W, strain LCB3, hits give low values 1.01 | S. cerevisiae deletion strains, locus YJL168C, strain set2, hits give low values 1.01 | S. cerevisiae deletion strains, locus YJL187C, strain SWE1 (second series), hits give low values 1.01 | S. cerevisiae deletion strains, locus YJR043C, strain POL32, hits give low values 1.06 | S. cerevisiae deletion strains, locus YJR075W, strain HOC1, hits give low values 1 | S. cerevisiae deletion strains, locus YKL009W, strain mrt4, hits give low values 1.02 | S. cerevisiae deletion strains, locus YKL068W, hits give low values 1 | S. cerevisiae deletion strains, locus YKL085W, strain MDH1 (second series), hits give low values 1.04 | S. cerevisiae deletion strains, locus YKL085W, strain MDH1, hits give low values 1.04 | S. cerevisiae deletion strains, locus YKL190W, strain CNB1, hits give low values 1.01 | S. cerevisiae deletion strains, locus YKR001C, strain vps1, hits give low values 1 | S. cerevisiae deletion strains, locus YLR039C, strain RIC1, hits give low values 1.01 | S. cerevisiae deletion strains, locus YLR058C, strain SHM2, hits give low values 1.01 | S. cerevisiae deletion strains, locus YLR102C, strain apc9, hits give low values 1.01 | S. cerevisiae deletion strains, locus YLR262C, strain YPT6, hits give low values 0.996 | S. cerevisiae deletion strains, locus YLR268W, strain sec22, hits give low values 0.959 | S. cerevisiae deletion strains, locus YLR330W, strain CHS5, hits give low values 1.01 | S. cerevisiae deletion strains, locus YLR342W, strain FKS1 (second series), hits give low values 1.06 | S. cerevisiae deletion strains, locus YLR371W, strain rom2, hits give low values 1.01 | S. cerevisiae deletion strains, locus YLR418C, strain cdc73, hits give low values 0.963 | S. cerevisiae deletion strains, locus YML016C, strain PPZ1, hits give low values 1 | S. cerevisiae deletion strains, locus YML032C, strain rad52, hits give low values 1.01 | S. cerevisiae deletion strains, locus YML124C, strain tub3, hits give low values 1 | S. cerevisiae deletion strains, locus YMR078C, strain ctf18, hits give low values 1 | S. cerevisiae deletion strains, locus YMR223W, strain ubp8, hits give low values 1.01 | S. cerevisiae deletion strains, locus YMR263W, strain SAP30, hits give low values 0.982 | S. cerevisiae deletion strains, locus YMR307W, strain GAS1, hits give low values 1.02 | S. cerevisiae deletion strains, locus YNL067W, strain RPL9B, hits give low values 0.97 | S. cerevisiae deletion strains, locus YNL128W, strain TEP1, hits give low values 1 | S. cerevisiae deletion strains, locus YNL153C, strain GIM3, hits give low values 0.989 | S. cerevisiae deletion strains, locus YNL233W, strain BNI4, hits give low values 1.01 | S. cerevisiae deletion strains, locus YNL250W, strain rad50, hits give low values 0.999 | S. cerevisiae deletion strains, locus YNL271C, strain bni1, hits give low values 1.01 | S. cerevisiae deletion strains, locus YNL298W, strain CLA4, hits give low values 0.99 | S. cerevisiae deletion strains, locus YNL307C, strain MCK1, hits give low values 1.02 | S. cerevisiae deletion strains, locus YNL322C, strain KRE1, hits give low values 1 | S. cerevisiae deletion strains, locus YNR052C, strain pop2, hits give low values 1.02 | S. cerevisiae deletion strains, locus YOL006C, strain TOP1, hits give low values 0.926 | S. cerevisiae deletion strains, locus YOL012C, strain htz1 1.83 | S. cerevisiae deletion strains, locus YOL147C, strain pex11, hits give low values 1.01 | S. cerevisiae deletion strains, locus YOR061W, strain CKA2, hits give low values 1.01 | S. cerevisiae deletion strains, locus YOR069W, strain VPS5, hits give low values 1.01 | S. cerevisiae deletion strains, locus YOR136W, strain idh2, hits give low values 1.01 | S. cerevisiae deletion strains, locus YOR144C, strain elg1, hits give low values 0.997 | S. cerevisiae deletion strains, locus YOR184W, strain ser1, hits give low values 1.01 | S. cerevisiae deletion strains, locus YOR316C, strain cot1, hits give low values 1.01 | S. cerevisiae deletion strains, locus YPL055C, strain LGE1, hits give low values 0.974 | S. cerevisiae deletion strains, locus YPL241C, strain CIN2, hits give low values 1.01 | S. cerevisiae deletion strains, locus YPR119W, strain clb2, hits give low values 0.996 | S. cerevisiae deletion strains, locus YPR141C, strain kar3, hits give low values 0.998 | S. cerevisiae deletion strains, locus YPR163C, strain tif3, hits give low values 1.01 | S. cerevisiae deletion strains, locus YPR167C, strain met16, hits give low values 1 | S. cerevisiae deletion strains, strain wtn01, hits give low values 0.996 | S. cerevisiae strains, strain wild type, hits give low values 1.01

— PubChem BioAssay AID1159580 (chemical genetic matrix, 2015)
